High-throughput results as filed in PubChem.
Calb FLC = C. albicans growth inhibition with fluconazole, primary screen, CaCi-2 strain, Alamar Blue fluorescence; C. albicans CaCi-2 (fluconazole-resistant clinical isolate) + fluconazole, 48 h; AID 1979, 2009; growth inhibition, % (concentration not given with the values); actives 0.57% (n = 300,000);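 active means growth inhibition above about 58% in most replicates, limit read from the data, passing the limit was not always enough; inconclusive means exactly half the replicates above a set limit; inactive means most replicates below a set limit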;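 further: all wells also contain fluconazole at 8 µg/ml as a sub-toxic cotreatment; 0% = median of DMSO wells and 100% = median of geldanamycin control wells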
TNF death inh = inhibitors of TNF-alpha triggered necroptosis, primary screen, cell-based, Jurkat FADD-/-, single concentration; Jurkat FADD-/- TNF necroptosis rescue, ATP luminescence, 24 h; 0 = TNF only, 100 = no-TNF cells; activation (protection from cell death), % at 10 µM; actives 0.068% (n = 220,000);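 active means activation, meaning protection from cell death, of at least 50% relative to plate controls; inactive means activation below 50%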;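 further: necroptosis triggered by 40 ng/mL TNF-alpha added together with compound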
zVAD death inh = inhibitors of zVAD-triggered necroptosis, primary screen, L929 cells; AID 1377, 2008; viability rescue, % at 10 µM; actives 0.38% (n = 220,000); L929 zVAD necroptosis rescue, ATP luminescence, 24 h; with zVAD 60 µM;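 active means activation, scaled between plate controls, above about 75%, limit read from the data; inactive means activation under that limit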;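 further: 0% = zVAD with DMSO and 100% = DMSO alone without zVAD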
HIF activator = HIF pathway transcriptional activators, primary screen, cell-based, U2OS HRE-luciferase, luminescence; U2OS HRE-luciferase reporter; normalized: DMSO 0%, desferrioxamine 100%; activation, % at 7.5 µM (by protocol); actives 0.32% (n = 300,000); AID 1910, 2009;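 active means mean activation of at least 10% of the iron chelator positive control signal, with at least half of replicates also reaching 10%; inconclusive means mean and replicate majority disagree about reaching 10%; inactive means mean and most replicates under 10%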
The depositor's hits bear a star; ? = inconclusive; . = not tested or not shown. The list is not random: actives were taken first. Their share in the collection is about 1.1%.

SMILES | Calb FLC | TNF death inh | zVAD death inh | HIF activator
COc1cc(/C=N/NC(=O)C(=O)/C=C2\NC3(CCCC3)Cc3ccccc32)ccc1O | -5 | 0 | 2 | 1
O=C(COc1ccccc1F)Nc1ccc2[nH]c(=O)[nH]c2c1 | 0 | . | . | 0
CC(C)n1cc(/C=C/c2cc[n+](C)cc2)c2ccccc21 | 87* | . | . | 1
COc1ccc(-c2cc(C3CCN(Cc4cccc(C(F)(F)F)c4)CC3)[nH]n2)cc1 | 70* | -9 | 28 | 0
CCOc1ccc2nc(NC(=S)N(C)C)sc2c1 | 104* | -2 | 0 | 0
O=C1CN(C(=O)CNCc2ccc(Cl)cc2)c2ccccc2N1 | 1 | 2 | 0 | 0
Cc1ccc(NC(=O)CCNC(=O)Cn2ccc3ccccc3c2=O)cc1F | 6 | . | . | -1
CCOC(=O)N1CCC(=NNc2nc3ccccc3s2)CC1 | ? | -1 | 6 | 1
CN1CCN(c2cc(=O)n(C3CCCCC3)c(=O)[nH]2)CC1 | -1 | 0 | -1 | 0
Cc1ccc(C(=O)NC(C#N)=C(Cl)Cl)cc1 | ? | 74* | 62 | 1
S=C(Nc1ccccc1)Nc1nc2ccccc2n1CCOc1ccc(Cl)cc1 | 92* | -13 | -1 | 0
Cc1n[nH]c(C)c1CCNCc1ccc(OCC(O)CN2CCCCC2)cc1 (centres undefined) | 71* | 0 | 0 | -1
COc1ccc(CCNc2ncnc3sc(C)cc23)cc1OC | 107* | . | . | 0
CCCCN(C(=O)CCn1c(=O)oc2ccccc21)c1ccccc1 | 3 | . | . | 0
O=C(/C=C/c1ccc(NC(=O)c2ccccc2-c2ccccc2C(=O)O)cc1)c1ccccc1 | 98* | . | . | -21
O=C1NC(Cc2c[nH]c3ccccc23)C(=O)N1CCOc1ccc(F)cc1 (centres undefined) | -10 | 65* | 7 | 0
CN1CC2([N+](=O)[O-])CC=C(OCCO)C([N+](=O)[O-])(C1)C2 (centres undefined) | 113* | 1 | 0 | 0
CC1(C)CC(NC(=O)c2ccc(Cl)c(S(=O)(=O)N(Cc3ccccc3)c3ccccc3)c2)CC(C)(C)N1 | 48 | . | . | 1
Cc1cc(NC(=O)C(Cl)c2ccccc2)no1 (centres undefined) | 0 | . | . | -9
O=C(NNC(=O)c1cc(-c2ccncc2)nc2ccccc12)c1ccccc1O | 86* | . | . | 1
CCn1ncc(C2=NOC(C(=O)Nc3cnn(C45CC6CC(CC(C6)C4)C5)c3)C2)c1C (centres undefined) | 20 | -5 | 87* | 0
COc1ccc(C2N=C(Nc3ccc(C)cc3)Nc3nc(C)cc(=O)n32)cc1 (centres undefined) | 110* | 0 | 1 | 0
CC(=O)NC(c1ccco1)c1ccc2cccnc2c1O (centres undefined) | -6 | -9 | 56 | 9
CCOC(=O)C1=C(C)NC(C)=C(C(=O)OCC)C1C(=O)OCC(N)=O | -4 | 0 | 2 | 0
O=C(NCCCN1CCOCC1)c1cc(-c2ccccc2)on1 | 7 | -10 | 4 | 28*
SMILES | Calb FLC | TNF death inh | zVAD death inh | HIF activator
COc1ccc(OCC(=O)Nc2ccccc2-c2ccccc2)cc1 | 10 | -7 | 3 | 2
Cc1cc(C)c(Cn2cnc3ccccc32)c(C)c1 | -5 | -1 | 0 | 0
Cc1c(C=O)c2cc(OCc3ccccc3)ccc2n1C | 4 | . | . | 3
COc1ccc(S(=O)(=O)N(C)C)cc1NC(=O)COC(=O)c1nc2nccc(C)n2n1 | -14 | 0 | 1 | 0
Oc1ccc(C2=NNC(c3ccc(O)cc3)=NN2)cc1 | 94* | . | . | 2
CCc1ccc(CNC(=O)C2CCN(S(=O)(=O)N3CC(C)CC(C)C3)CC2)cc1 (centres undefined) | 22 | . | . | 0
CCn1cc(/C=C/C(=O)Nc2ccc(C)cc2Br)cn1 | -6 | 1 | 1 | 2
COc1ccc(OC)c(C2=Nn3c(nnc3-c3cc(C)[nH]n3)SC2)c1 | -6 | -3 | 0 | 58*
O=[N+]([O-])c1cc(CN2CCOCC2)c2cccnc2c1O | . | 0 | 1 | .
O=C(Oc1ccc(-c2cnc3ccccc3n2)cc1)c1ccco1 | -4 | 0 | 79* | 1
CC(C)[C@H](NC(=O)OCc1ccccc1)C(=O)OCc1cc(=O)oc2cc(O)ccc12 | 8 | . | . | 0
NC(N)=N/N=C/c1ccc(OCc2ccc(Cl)cc2)cc1 | 111* | -26 | 0 | -1
Cn1cc(CN2CCC(C(=O)Nc3cccc(-c4cscn4)c3)CC2)cn1 | -9 | . | . | 73*
Cn1c(=O)c(C(=O)NCCc2ccccc2)c(O)c2ccccc21 | 89* | . | . | 0
CCn1ncc(C2=NOC(C(=O)NCC(C)C)C2)c1C (centres undefined) | 6 | -1 | 0 | 0
CCOC(=O)c1cnc2ccc(C)cc2c1Nc1ccc(N2CCOCC2)cc1 | 96* | -13 | 1 | -2
C=CCn1c(C2CC2)n[nH]c1=S | -7 | 1 | -1 | 0
COc1ccc2nc(NC(=O)C3CCN(S(=O)(=O)c4cccc5nsnc45)CC3)sc2c1 | . | -6 | 77* | .
CCCCN(C(=O)c1c(C)[nH]c(C(=O)OCC)c1C)c1ccccc1 | -4 | 0 | 0 | 10*
CC(=O)N1CCC(=NNc2nc3ccccc3s2)CC1 | 99* | 2 | 6 | 0
CN(C)c1ccc(-c2n(C)c3ccccc3[n+]2C)cc1 | 102* | -9 | 0 | 0
CCCC(=O)NC(c1ccc(C(C)C)cc1)c1ccc2cccnc2c1O (centres undefined) | 89* | . | . | 119*
O=C(OCCOc1ccc(Br)cc1)c1ccc(Cl)nc1 | 110* | 1 | 1 | -2
CCCC(=O)Nc1nc2ccc(OCC)cc2s1 | -3 | 1 | 66 | 3
O=C(Nc1ccccc1C(=O)N1CCCCCC1)c1ccc(F)cc1 | 0 | . | . | 0
SMILES | Calb FLC | TNF death inh | zVAD death inh | HIF activator
CC(C)[C@H](NC(=O)c1ccccc1Cl)C(=O)Nc1nc(-c2ccccn2)cs1 | -5 | -6 | 3 | 20*
CCC(C)(C)c1ccc(OCCCC[n+]2cccc(C)c2C)c(C(C)(C)CC)c1 | 109* | -29 | 7 | -3
Nc1nnnn1/N=C/C=C/c1ccccc1 | 0 | 0 | 1 | 0
O=C(c1ccoc1)N1CCC2(CC1)Oc1ccc(F)cc1C(=O)C21CC(c2ccccc2)=NO1 (centres undefined) | 92* | 1 | -2 | 0
O=[N+]([O-])c1cc(CN2CCN(c3ccccc3)CC2)c(O)c2ncccc12 | 100* | -14 | 46 | 9
O=C(NC(c1ccc(Cl)cc1)c1cc(Cl)c2cccnc2c1O)c1cccnc1 (centres undefined) | 84* | -22 | . | 0
O=C(N/N=C/c1ccccc1O)c1cc(=O)[nH]c2ccccc12 | 2 | -6 | 2 | 11*
COc1cc(OC)c2cc(C(=O)N/N=C/c3ccccc3O)[nH]c2c1 | 81* | . | . | -1
Cc1ccc(CC(=O)O/N=C(\N)c2ccncc2)cc1 | 0 | . | . | 1
COc1cc(NC(=O)c2ccc([N+](=O)[O-])o2)ccc1NC(=O)c1ccco1 | . | . | . | -1
Cc1ccc(CNC(=O)C2CCC(=O)N(CCc3ccccn3)C2)s1 (centres undefined) | -1 | . | . | 0
